HCMV antiviral = blocks human cytomegalovirus replication | HFF cells, HCMV-luciferase reporter, 72 h; active compounds read low | activity change, negative = inhibition, % at 57.5 µM | actives 4.5% (n = 410,000) | AID 1259415; in the data active = activity change below about -60%; inconclusive = no clear call, values can overlap the other calls; inactive = above about -39%; note: % is set by controls: 0 for no effect and ±100 for the full control effect
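Cell-based, HFFs, 1000 cells/well, 16 h 37C; cpds in DMSO + HCMV-luc, MOI 1 PFU/cell; 72 h 37C; OneGlo luminescence after 5 min RT; norm. to buffer vs Salinomycin 10uM.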
Sm TGR inh = S. mansoni TGR enzyme inhibition; Q962Y6; purified TGR, DTNB reduction, TNB absorbance 405 nm; Potency, µM (doses to about 114 µM), without a hit: at the top dose activity change, negative = inhibition, hits mostly inhibitors; actives 3% (n = 360,000); AID 485364; note: potency is the fitted concentration of half-maximal effect; % is set by controls: 0 for no effect and ±100 for the full control effect; nearly all actives have a fitted effect of over 60% in size
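First, TGR (20 nM dispensed) and NADPH were mixed with compound. Second, a 15 min room-temperature incubation followed. Third, further NADPH and then DTNB were added to start the reaction. Finally, TNB absorbance was monitored kinetically.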
SARS PLpro yeast = inhibitors of SARS-CoV papain-like protease in yeast; S. cerevisiae expressing SARS-CoV PLpro, growth rescue; actives 0.19% (n = 330,000); Potency, µM (doses to about 32.9 µM), without a hit: top-dose activity, positive = growth rescue, usual class: activators; calls by dose curve; note: potency is the fitted concentration of half-maximal effect; 0% is about no effect; nearly all actives have a fitted effect of over 55% in size
Pf growth 96h = inhibits malaria parasite growth, 96 h; P. falciparum luciferase reporter growth, 96 h; Potency, µM (titrated, usually from 28.7 µM), for the others: at the top dose activity change, negative = inhibition, actives largely listed as inhibitors; actives 6.9% (n = 320,000); AID 504834; note: potency is the fitted concentration of half-maximal effect; % is set by controls: 0 for no effect and ±100 for the full control effect
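Plates of compound plus infected erythrocytes (2% hematocrit, 0.05% parasitemia final) incubate 96 hours, 37 C, 5% CO2. Detection reagent added; reduced luminescence from the parasites' luciferase reporter flags inhibition.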
HCV inhibitor = inhibitors of hepatitis C virus infection. actives 3.4% (n = 340,000). Potency, µM (top dose mostly 41.8 µM), inactives show top-dose activity change, negative = inhibition, most hits filed as inhibitors. Huh7.5.1 HCVcc-Cre infection, luciferase reporter, 44 h; note: potency is the fitted concentration of half-maximal effect; % is set by controls: 0 for no effect and ±100 for the full control effect
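Compounds are dispensed onto cells plated 4 h earlier at 1,000 per well, with HCVcc-Cre virus (about 0.5 moi) added next. Following 44 h of culture, luminescent signal is measured for 15 sec after 15 min with substrate at room temperature.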
Pf growth 48h = inhibits P. falciparum growth in the first generation, 48 h; Potency, µM (highest dose often 28.7 µM), for inactives: at the highest dose activity change, negative = inhibition, usual class: inhibitors; AID 504832; P. falciparum luciferase growth in erythrocytes, 48 h; actives 5.9% (n = 310,000); note: potency is the fitted concentration of half-maximal effect; % is set by controls: 0 for no effect and ±100 for the full control effect
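First compound was added to culture medium, then infected red cells at 0.1% parasitemia and 2% hematocrit (final). After incubation at 37 C under 5% CO2, luciferase detection reagent was dispensed and light output recorded.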
Starred values were filed as active, the others as inactive; ? = inconclusive; · = not tested or not shown. Rows were chosen to be rich in hits. Some 15% of all compounds tested hit in one or more screens of this group. Unless noted, calls come from the whole dose curve; as a rule, active = well fitted curve in the direction sought with a large enough effect; inconclusive = small, poorly fitted or top-dose-only effect, or another doubt; inactive = no such curve, though single readings can be large; an effect the other way counts as inactive or inconclusive.

SMILES | HCMV antiviral | Sm TGR inh | SARS PLpro yeast | Pf growth 96h | HCV inhibitor | Pf growth 48h
O=C(O)C1=C[C@@H](c2coc3ccccc3c2=O)C[C@@H](OCCCCO)O1 | -18 | -15% | 0% | -8% | 7% | 6%
CCN1C(=O)[C@H]2[C@H]3CN=C(SC)N3[C@@](Cc3ccccc3)(C(=O)OC)[C@H]2C1=O | -1 | · | 12% | · | 0.56µM* | ·
O=C(N/N=C/C(Cl)=C\c1ccccc1)c1ccco1 | 23 | -32% | -4% | 3.7µM* | -16% | 1.9µM*
Cc1ccc(-c2cc(C(=O)NCc3ccccn3)c3ccccc3n2)cc1C | 4 | -4% | -15% | -8% | ? | 8.3µM*
CCOc1ccc(CCNC(=O)C(C)n2nc(C)c3c(C)n(-c4ccccc4)nc3c2=O)cc1 (stereo not given) | -24 | 6% | ? | 13µM* | -29% | ?
Cc1ccc(Cl)cc1NC(=O)COC(=O)CSc1ccccc1 | -5 | · | -6% | · | 7% | ·
Cc1cc(C)c(CSc2ncc(-c3ccc([N+](=O)[O-])cc3)[nH]2)c(C)c1 | -13 | 12% | -39% | ? | 11µM* | ?
CN(Cc1ccccc1)c1nc2nonc2nc1N1CCCC(CN2CCCC2=O)C1 (stereo not given) | 83 | ? | 5% | ? | 7% | ?
CCN1CCN(CCCNC(=O)c2cc3cc4ccc(OC)cc4nc3o2)CC1 | · | -2% | -3% | 45% | ? | 13µM*
Cc1c(C(=O)N2CCC(C(N)=O)CC2)oc2ccc(Br)cc12 | 25 | 0% | 5% | 69% | 3% | 4%
COC(=O)C(NC(=O)CC(C)C)(Nc1nc2c(s1)CCCC2)C(F)(F)F (stereo not given) | -10 | -8% | · | · | · | ·
Cc1cc(/C=C(\C#N)C(=O)NCc2cccs2)c(C)n1-c1ccc([N+](=O)[O-])cc1 | -9 | -24% | -15% | ? | ? | 2.3µM*
COc1cc(OC)c(N(C)C(=O)c2c(C)oc3ncn(CC(C)C)c(=O)c23)cc1Cl | 11 | 4% | · | · | · | ·
COc1ccccc1/C=C/C(=O)NCC(=O)N/N=C/c1ccc2c(c1)OCO2 | -25 | 5% | -5% | -21% | -17% | -3%
CCOC(=O)N1CCC(NC(=O)c2cc(C(=O)NCc3cccc(Cl)c3)ccc2CO)CC1 | -4 | -8% | 8% | ? | ? | ·
Cc1cc(O)c2c(c1O)C(=O)[C@]13C(=C2O)C(=O)[C@@H]2[C@@H](O)[C@H]1[C@@H]1[C@H](O)[C@H]3C(=O)C3=C(O)c4c(O)cc(C)c(O)c4C(=O)[C@]312 | · | · | 11% | · | 5µM* | ·
COc1cc(/C=C/C(=O)O)ccc1OS(=O)(=O)c1ccc(C)cc1 | -27 | 0% | -1% | 2% | 22% | -16%
COc1ccccc1NC(=S)N(Cc1ccccc1)Cc1cccs1 | -20 | 3% | -1% | 13µM* | 8% | 20%
N#C/C(=C\c1ccc(O)cc1)C(=O)N1CCCC1 | -31 | 0% | 0% | -25% | 6% | -15%
CCn1c(CN2CCOCC2)nc2cc(NC(=O)c3ccccc3[N+](=O)[O-])ccc21 | 1 | -7% | · | · | · | ·
Cc1cc(C)n2c(NCc3ccccc3)c(-c3cc4ccccc4o3)nc2n1 | 46 | · | · | · | · | ·
Cc1nn(CCCC(=O)NCCc2ccccc2)c(=O)c2nccn12 | -98* | 4% | 0% | 12% | 19% | 14%
Cc1ccc(S(=O)(=O)NCCC(=O)N2CCN(C/C=C/c3ccccc3)CC2)cc1 | 15 | -11% | 2% | ? | ? | ?
CCOC(=O)c1cc2c(C)n(-c3ccc(C)cc3)c(C)c2ccc1=O | -96* | ? | -19% | 0% | 11µM* | ?
Cc1ccc2nc(SCC(=O)c3ccc4c(c3)NC(=O)CO4)[nH]c2c1 | 33 | -3% | -2% | ? | ? | ?
SMILES | HCMV antiviral | Sm TGR inh | SARS PLpro yeast | Pf growth 96h | HCV inhibitor | Pf growth 48h
CCc1ccc(CN(C)C(=O)c2cc(COc3cccc(C(F)(F)F)c3)on2)nc1 | 11 | -1% | -4% | ? | ? | ?
O=C(Nc1ccc(Oc2ccc3ccccc3c2)cc1)c1ccco1 | -68* | 8% | -23% | · | ? | 2.1µM*
O=c1c2c([nH]n1-c1ccccc1)CCCC2 | -13 | · | 0% | 3% | 16% | -3%
O=C(NCc1ccc(Cl)cc1)C1CCN(S(=O)(=O)c2cccnc2)CC1 | -4 | -3% | 1% | ? | 14% | -1%
CC(Oc1cccc(Cl)c1)C(=O)Nc1ccccc1C(=O)N1CCCCC1 (stereo not given) | -38 | -2% | -4% | -23% | -13% | 1%
Cc1ccccc1CNS(=O)(=O)c1ccccc1[N+](=O)[O-] | -37 | 5% | -1% | 0.66µM* | -1% | 34%
Cc1cc(S(=O)(=O)Nc2cccc([N+](=O)[O-])c2)c(C)s1 | -40 | -20% | -1% | 2.1µM* | 15% | -4%
FC(F)(F)COc1cc(-c2nnc(SCc3ccccc3)n2Cc2ccco2)cc(OCC(F)(F)F)n1 | 1 | -3% | 0% | 12µM* | ? | 6.6µM*
COc1ccccc1CN(C)CC(=O)Nc1cccc2ccccc12 | -16 | -4% | -3% | 0% | -1% | -7%
CC(C)C[C@H]1CN=C(Nc2ccccc2)N1CC1CCC(C(C)(C)C)CC1 (stereo not given in full) | · | -3% | -24% | 7.4µM* | 11µM* | 8.3µM*
COc1ccc(S(=O)(=O)Cc2ccc(C(=O)NCC(OC)OC)o2)cc1 | -16 | -17% | 1% | 2% | 20% | 34%
CCOc1ccc(S(=O)(=O)N(CC(=O)NCCSCc2ccccc2)c2ccccc2)cc1 | ? | 1% | · | · | · | ·
O=C(NCC1CCCO1)C1CCN(C2CCN(C(=O)CC3CCCC3)CC2)CC1 (stereo not given) | -33 | 11% | 0% | ? | 1% | -21%
Cc1ccc(N(C)S(=O)(=O)c2cccc(C(=O)Nc3ccc(C)cn3)c2)cc1 | -23 | -1% | -2% | 5.2µM* | ? | 2.1µM*
COc1ccc(C(C(=O)NC2CCCCC2)N(CC2CCCO2)C(=O)C2COc3ccccc3O2)cc1OC (stereo not given) | -14 | 0% | 11% | 1% | -9% | 12µM*
CCc1ccc(C2C(C(=O)Nc3ccc(Cl)cc3)=C(C)Nc3ncnn32)cc1 (stereo not given) | 9 | 0% | · | · | · | ·
CCN(C(=O)Cc1cccs1)c1nnc(-c2cc(OC)c(OC)c(OC)c2)s1 | 51 | -1% | 0% | -17% | ? | 5.2µM*
COC(=O)c1ccc(C(C(=O)NC2CCCCC2)N(Cc2ccccc2)C(=O)Cc2cccs2)cc1 (stereo not given) | -40 | -5% | -3% | -27% | 8% | -8%
CC(=O)c1cccc(-c2ccnc3c2CC(C(=O)Nc2ccc(C(C)C)cc2)O3)c1 (stereo not given) | -82* | · | · | · | · | ·

Screening results: PubChem, National Center for Advancing Translational Sciences (NCATS)
